Values without a mark were called inactive. Records with an inconclusive call do not appear. Calls of active or inactive are those of the source. Unless noted, calls come from the whole dose curve; as a rule, active = well fitted curve in the direction sought with a large enough effect in the repeat runs; inconclusive = weak or mixed curves; inactive = no such curve, though single readings can be large; an effect the other way counts as inactive or inconclusive.

The nature of experiment [1]: qHTS assay for small molecule agonists of the p53 signaling pathway (AID 651631; calls by dose curve; note: nearly all actives have a fitted effect of over 15% in size; note: potency is the fitted concentration of half-maximal effect). The gist of the method: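 HCT-116 p53RE-bla reporter line, 16 h compound treatment at 37 °C, then fluorescence after 2 h with B/G FRET substrate.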
(In general: Quantitative high-throughput screening tests each substance at several concentrations.)

Experiment [2] can be described thus: qHTS assay for small molecules that induce genotoxicity in human embryonic kidney cells expressing luciferase-tagged ATAD5 (AID 651632). Note: nearly all actives have a fitted effect of over 15% in size. Note: potency is the fitted concentration of half-maximal effect. The essentials: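 Genotoxicity read-out via ATAD5-luciferase: HEK293T cells, 16 hr compound incubation at 37C, Amplite detection.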
Experiment [3] in a line: qHTS assay for small molecule agonists of the p53 signaling pathway - cell viability (AID 651633; calls by dose curve; note: nearly all actives have a fitted effect of over 30% in size; note: potency is the fitted concentration of half-maximal effect). The gist of the method:
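Viability counter-read: CellTiter-Glo luminescence (30 min, room temperature) in the same p53RE-bla plates. These plates had been exposed to compounds for 16 h at 37 C.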

The nature of experiment [4]: qHTS assay for small molecule disruptors of the mitochondrial membrane potential - cell viability (AID 720634; calls by dose curve;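 note: human HepG2 liver cancer cells; series mostly up to about 83 µM; nearly all actives have a fitted effect of over 20% in size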). The gist of the method:
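Human hepatoma HepG2 cells were treated for 1 hr with test chemicals, then given m-MPI dye and CellTiter-Glo. Cell viability reflects luminescence proportional to cellular ATP.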

The nature of experiment [5]: qHTS assay to test for compound auto fluorescence at 590 nm (red) in HepG2 cells (AID 720674). The gist of the method:
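We screened compounds on adherent HepG2 cells, incubating them for an hour at 37 C in 5% CO2 before reading emission at 590 nm under 540 nm excitation; values reflect equivalence to Rose Bengal sodium fluorescence.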

The nature of experiment [6]: qHTS assay to test for compound auto fluorescence at 535 nm (green) in HepG2 cells (AID 720675).
Experiment [7] in a line: qHTS assay to test for compound auto fluorescence at 460 nm (blue) in HEK293 cells (AID 720678). The essentials:
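HEK293 cells (2,000 per well, medium with 10% dialyzed FBS) attached for 4-5 hr at 37C, then received compound and stood overnight at 37C, 5% CO2. Blue fluorescence was read at Ex/Em 405/460 nm and expressed relative to triamterene.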

The nature of experiment [8]: qHTS assay to test for compound auto fluorescence at 590 nm (red) in HEK293 cells (AID 720679). The gist of the method: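 HEK293 cells (2,000/well, medium with 10% dialyzed FBS) attached for 4-5 hr at 37C, received 23 nL compound and were incubated overnight at 37C, 5% CO2. Red fluorescence was then read at 540/590nm Ex/Em, referenced to Rose Bengal sodium.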
A short description of experiment [9]: qHTS assay to test for compound auto fluorescence at 535 nm (green) in HEK293 cells (AID 720680).
A short description of experiment [10]: qHTS assay to test for compound auto fluorescence at 460 nm (blue) in HEK293 cell free culture (AID 720681). The gist of the method:
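Blue fluorescence (Ex 405/Em 460 nm, triamterene-equivalent) was read immediately after pin transfer of compound or DMSO into medium (DMEM, 10% FBS) without cells.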

A short description of experiment [11]: qHTS assay to test for compound auto fluorescence at 535 nm (green) in HEK293 cell free culture (AID 720682). The gist of the method:
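Steps: dispense DMEM/10% FBS into empty wells; pin in compound or DMSO; measure fluorescence at 485/535 nm. Values are fluorescein equivalents.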

Experiment [12] can be described thus: qHTS assay to test for compound auto fluorescence at 590 nm (red) in HEK293 cell free culture (AID 720683). The gist of the method:
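Red-channel autofluorescence of compounds in culture medium (DMEM, 10% FBS), no cells, measured at 540/590 nm. Rose Bengal sodium is the reference fluorophore for equivalence.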

Experiment [13] is described as follows: qHTS assay to test for compound auto fluorescence at 590 nm (red) in HepG2 cell free culture (AID 720684). The essentials: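 Plate contents were MEM with 10% FBS plus test compound or DMSO, no cells. Fluorescence was recorded with 540 nm excitation and 590 nm emission.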
The nature of experiment [14]: qHTS assay to test for compound auto fluorescence at 535 nm (green) in HepG2 cell free culture (AID 720686).
Experiment [15] can be described thus: qHTS assay to test for compound auto fluorescence at 460 nm (blue) in HepG2 cells (AID 720687). The gist of the method: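 Blue-channel autofluorescence (Ex/Em 405/460 nm, triamterene-equivalent) was measured after 1 hr compound exposure at 37 C, 5% CO2. Cells were HepG2, plated overnight at 37 C in MEM plus 10% FBS.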
Experiment [16] is described as follows: qHTS assay for small molecules that induce genotoxicity in human embryonic kidney cells expressing luciferase-tagged ATAD5 - cell viability (AID 651634; calls by dose curve; note: nearly all actives have a fitted effect of over 25% in size; note: potency is the fitted concentration of half-maximal effect). The essentials: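 Live-cell protease activity (CellTiter-Fluor, fluorescence) indicates viability. HEK293T cells with luciferase-tagged ATAD5; 15.5 hr compound treatment at 37C.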
Experiment [17] can be described thus: qHTS assay to test for compound auto fluorescence at 460 nm (blue) in HepG2 cell free culture (AID 720685). The essentials: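 Compound (23 nL) or DMSO pinned into cell-free MEM with 10% FBS; blue fluorescence read at 405/460 nm excitation/emission, expressed as auto-fluorescence equivalency to triamterene.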
In experiment [18] the target is Glucocorticoid receptor (Homo sapiens) (UniProt P04150). The experiment is described as follows: qHTS assay to identify small molecule agonists of the glucocorticoid receptor (GR) signaling pathway (AID 720691; active = well fitted activation curve with a large enough effect in the signal ratio in the repeat runs, not every such curve was filed as active; the % refers to the signal ratio). The essentials: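 Beta-lactamase reporter activity, read as fluorescence intensity, was measured in GR-bla HeLa cells exposed to compounds for 18 h at 37 C and then loaded with LiveBLAzer B/G FRET substrate for 2 h at room temperature.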
Glucocorticoid receptor (Homo sapiens), sequence (P04150 whole entry, looked up): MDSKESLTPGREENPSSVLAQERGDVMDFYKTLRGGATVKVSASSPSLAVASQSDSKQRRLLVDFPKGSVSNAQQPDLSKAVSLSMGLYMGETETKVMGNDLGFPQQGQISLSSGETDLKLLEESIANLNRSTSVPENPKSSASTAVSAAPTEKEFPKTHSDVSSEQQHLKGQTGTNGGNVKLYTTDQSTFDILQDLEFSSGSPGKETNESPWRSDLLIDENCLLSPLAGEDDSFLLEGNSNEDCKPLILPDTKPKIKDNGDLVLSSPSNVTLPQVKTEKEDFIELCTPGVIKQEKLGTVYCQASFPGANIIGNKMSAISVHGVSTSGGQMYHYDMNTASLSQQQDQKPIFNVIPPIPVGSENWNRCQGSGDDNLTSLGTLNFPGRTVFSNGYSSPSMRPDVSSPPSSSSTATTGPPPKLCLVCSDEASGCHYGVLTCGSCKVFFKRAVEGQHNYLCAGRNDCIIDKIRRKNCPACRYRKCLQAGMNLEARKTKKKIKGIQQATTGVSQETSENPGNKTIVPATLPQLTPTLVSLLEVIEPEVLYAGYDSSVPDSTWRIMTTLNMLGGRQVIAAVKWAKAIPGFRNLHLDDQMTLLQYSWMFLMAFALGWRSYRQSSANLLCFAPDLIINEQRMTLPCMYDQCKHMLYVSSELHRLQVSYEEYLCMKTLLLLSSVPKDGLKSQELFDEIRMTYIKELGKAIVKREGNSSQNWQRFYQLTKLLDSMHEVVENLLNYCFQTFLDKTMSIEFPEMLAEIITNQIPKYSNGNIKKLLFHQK

Experiment [19] shares this target. Put plainly: qHTS assay to identify small molecule antagonists of the glucocorticoid receptor (GR) signaling pathway (AID 720692; active = well fitted inhibition curve with a large enough effect in the signal ratio in the repeat runs, not every such curve was filed as active; the % refers to the signal ratio). The gist of the method:
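Fluorescence from cleaved LiveBLAzer B/G FRET substrate reports GRE-driven beta-lactamase in HeLa cells; compounds are tested against 5 nM dexamethasone (final) over 18 h at 37 C, substrate incubation 2 h at room temperature.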
% is set by controls: 0 for no effect and ±100 for the full control effect.

For `C1C[C@@H]2[C@H]3CC[C@H](C3)[C@@H]2C1`, the Potency result in experiment [1], in experiment [2], in experiment [3], in experiment [4], in experiment [7] and in [10] was “inactive” in each case. For the same compound, in experiment [15], the Potency entry is “inactive”. In addition, the compound was called inactive in [5], in experiment [6], in experiment [8], in experiment [9], in experiment [11] and in experiment [12]. For the same compound, the call in experiment [13] and in [14] was inactive.
As for `C=COCC(C)C`, the Potency entry in [1], in [2], in [3], in experiment [16], in experiment [4] and in [10] was “inactive” in each case. Further, the Potency result in [17] and in experiment [15] was “inactive” each time. For the same compound, the result in experiment [5], in experiment [6], in [8], in [9], in [11] and in [12] was inactive. Besides, the outcome in experiment [13] and in experiment [14] was inactive.
As to `C=C(C)[C@@H]1CCC2=CCC[C@@H](C)[C@]2(C)C1`, the Potency entry in experiment [1], in experiment [2], in [3], in experiment [16], in experiment [4] and in experiment [7] was “inactive” throughout. The Potency entry in [10], in experiment [17], in [15] and in experiment [18] was “inactive” in each case. Also, the outcome in experiment [5], in [6], in experiment [8], in experiment [9], in [11] and in experiment [12] was inactive. In addition, the outcome in experiment [13] and in experiment [14] was inactive.
Take `CC(C)C[C@H](NC(=O)[C@H](CCc1ccccc1)NC(=O)CN1CCOCC1)C(=O)N[C@@H](Cc1ccccc1)C(=O)N[C@@H](CC(C)C)C(=O)[C@@]1(C)CO1`: the Potency in [1] is 66.8 nM (active); in [2], 106 nM (active); in experiment [3], 335 nM (active); in experiment [16] it was 211 nM (active). For the same compound, the Potency entry in experiment [4], in [7], in [10], in experiment [17] and in [15] was “inactive” each time. The compound was classed as inactive in experiment [5], in experiment [6], in experiment [8], in experiment [9], in [12] and in experiment [13]. The call in experiment [14] was inactive.
As for `Cc1cc2c(OCC(CNC(C)(C)C)OC(=O)c3ccccc3)cccc2[nH]1` (stereo not given), the Potency entry in experiment [1], in [2], in experiment [3], in [16], in experiment [4] and in experiment [7] was “inactive” in each case. Besides, the Potency result in [10], in [17], in [15], in [18] and in [19] was “inactive” in each case. The compound was called inactive in experiment [5], in [6], in experiment [8], in experiment [9], in [11] and in experiment [12]. Besides, the call in [13] and in experiment [14] was inactive.
On to `OC(CCN1CCCC1)(c1ccccc1)C1CCCCC1` (stereo not given), for which the Potency result in [1], in experiment [2], in experiment [3], in experiment [16], in experiment [4] and in experiment [18] was “inactive” in each case. Besides, the Potency result in experiment [19] is “inactive”. The fluorescence, relative to Rose Bengal in experiment [5] is 0.15% [at 18.6 µM]. Also, the fluorescence, % of fluorescein control in experiment [6] was 0.0313% [at 18.6 µM]; in experiment [14], -0.0329% [at 18.6 µM]. Also, the fluorescence, % of triamterene in experiment [7] was 0.0017% [at 18.6 µM]. The fluorescence, % of fluorescent control was -0.0138% [at 18.6 µM] in experiment [8]; -0.0085% [at 18.6 µM] in experiment [10]; -0.206% [at 18.6 µM] in [12]; 0.0206% [at 18.6 µM] in [17]; 0.0411% [at 18.6 µM] in experiment [15]. For the same compound, in [9], the fluorescence, % of fluorescein was 6.8e-05% [at 18.6 µM]. Besides, in [11], the activity change is 0.0202% [at 18.6 µM]. Besides, the fluorescence, % of Rose Bengal in experiment [13] was -0.161% [at 18.6 µM].
With `CC(C)=CCC/C(C)=C/CC/C(C)=C/CCC(=O)OC/C=C(\C)CCC=C(C)C`, the Potency result in experiment [1], in experiment [2], in experiment [3], in experiment [16], in experiment [4] and in experiment [10] was “inactive” in each case. Also, the Potency entry in [17], in experiment [15] and in [18] was “inactive” each time. Further, the call in experiment [5], in experiment [6], in [8], in experiment [9], in [11] and in experiment [12] was inactive. Also, the result in experiment [13] and in experiment [14] was inactive.

The record behind these values is PubChem BioAssay (Tox21).
